# Measurements taken from PubChem BioAssay (NCI).
# The panel holds about 83,000 compounds, 20% with a hit somewhere; the sample as a whole holds those more often.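 A percent growth of 40 corresponds to 60% growth inhibition; 0 means no net growth; -100 means all cells died. Active threshold: below 10.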 Active and inactive are the calls of the source.
# Test system: OVCAR-5 ovarian
# Experiment: NCI-60 one-dose screen, 48 h (100 = growth as untreated, 0 = no growth, -100 = all killed)
# Settings: 10 µM unless noted
row,Structure (SMILES),growth
1,CCOC(=O)c1c(NC(=O)c2ccc(C(C)C)cc2)sc2c(CN(C)C)c(O)ccc12,64.1% (inactive)
2,CCOC(=O)c1cnc2ccccc2c1Cl,98.3% (inactive)
3,CCN(CC)c1nc(SCc2ccccc2Cl)ncc1C,119% (inactive)
4,O=C1Nc2ccc(I)cc2C1=O,98.6% (inactive)
5,O=S(=O)(NCCNc1nccc(-c2c(-c3cccc(F)c3)nc3occn23)n1)c1ccc(Br)cc1,93.8% (inactive)
6,CC(C)c1ccc(COCc2cc(CN3CCCC3)c(O)c3ncccc23)cc1,32.8% (inactive)
7,COc1ccc2cc(C(=O)c3coc4ccc(O)cc34)ccc2c1,103% (inactive)
8,O=C(CI)NC1Oc2ccccc2-c2oc(=O)c(-c3ccccc3)cc21 (centres undefined),12.8% (inactive)
9,Cc1ccc(-n2c(=S)[nH]c3sc4c(c3c2=O)CCC(=O)C4)cc1,87.4% (inactive)
10,C=CCn1c(SCC(=O)Nc2ccc(C(=O)/C=C/c3cc4cc(OC)ccc4nc3Cl)cc2)nnc1-c1ccc(Br)cc1,99.2% (inactive)
11,COc1cccc(/C=C/C(=O)c2cc3c(N)c(C(=O)Nc4ccccc4)sc3nc2C)c1,46.1% (inactive)
12,O=C1C(Cl)=C(Oc2ccccc2)C(=O)c2ccccc21,118% (inactive)
13,CC(C)OC(=O)c1ccc2[nH]c(O)c(C(=Nc3ccc(N(C)C(=O)CN4CCN(C)CC4)cc3)c3ccccc3)c2c1,-36.2% (active)
14,N#CC1C=CN(CC(N)=O)c2ccc3cccnc3c21 (centres undefined),98.9% (inactive)
15,S=C(Nc1ccc(-c2nc(N3CCOCC3)c3cccn3n2)cc1)Nc1cccnc1,35.2% (inactive)
16,Cc1cc2c(O)c(-c3cccc(Cl)c3)c3sc(=O)oc3c2cc1C,106% (inactive)
17,COC(=O)[C@H]1CCCN1C[C@@H](O)CN1C(=O)/C(=C\c2cc(OC)c(OC)c(OC)c2)c2ccccc21,123% (inactive)
18,CS(=O)(=O)Nc1cc(-c2ccc3ncnc(Nc4c(Cl)ccc5c4OCO5)c3c2)cnc1Cl,-28.6% (active)
19,COc1ccc(C(=S)N2CCN(c3ccccc3Cl)CC2)cc1OC,95.2% (inactive)
20,CC(C)N1CN2C(=S)NC3C2N(C1)C(=S)N3C (centres undefined),107% (inactive)

row,Structure (SMILES),growth
1,O=C(c1ccc(-c2nc(CSc3nc4ccccc4s3)no2)cc1)N1CCSCC1,117% (inactive)
2,O=Nc1c(-c2c(O)[nH]c3ncccc23)[nH]c2ccccc12,67.7% (inactive)
3,O=C(CSc1nnc2n1S(=O)(=O)c1ccccc1N2c1ccccc1)Nc1nc2ccc(F)cc2s1,94.7% (inactive)
4,O=C1/C(=C/c2ccccc2Br)COc2ccc(O)c(O)c21,31.4% (inactive)
5,CCOC(=O)C(=Cc1cccc(Br)c1)C(=O)OCC,42.9% (inactive)
6,COC(C(=O)[C@@H](O)[C@@H](C)O)[C@@H]1Cc2cc3cc(O[C@H]4C[C@@H](O[C@H]5C[C@@H](O)[C@H](O)C(C)O5)[C@H](O)C(C)O4)cc(O)c3c(O)c2C(=O)[C@H]1O[C@H]1C[C@@H](O[C@H]2C[C@@H](O[C@H]3C[C@@H](OC)[C@H](O)C(C)O3)[C@@H](O)C(C)O2)[C@H](O)C(C)O1 (some centres undefined),54.3% (inactive)
7,Cc1ccc(-c2cc(-c3ccc(Cl)cc3)nc(NC(=O)c3cccnc3)n2)cc1,102% (inactive)
8,Fc1cccc(CNc2c3ccccc3nc3ccccc23)c1F,73.3% (inactive)
9,CN(C)CC(=O)Nc1ccc2ncnc(Nc3ccc(Oc4cccc(C(F)(F)F)c4)c(Cl)c3)c2c1,82.6% (inactive)
10,Cc1cc(N)c2cc(NC(=O)/C=C\c3ccccc3Cl)ccc2n1,-95.4% (active)
11,N#CC1=C(N)Oc2c(sc3c(F)cccc23)C1c1ccc(F)cc1 (centres undefined),61.5% (inactive)
12,C/C(=C(/c1ccc(Cl)cc1)c1ccc(OCCN2CCCC2)cc1)c1ccc(Cl)cc1,88.9% (inactive)
13,COC(=O)c1ccc2c(c1)C(=O)c1c-2n(CCCN)c(=O)c2cc([N+](=O)[O-])ccc12,-74.2% (active)
14,CS(=O)(=O)C1=CN(CCO)C(=O)N2CCCN=C12,99.4% (inactive)
15,O=C1Nc2ccccc2[C@]12CC(c1ccccc1)=NN2,61.7% (inactive)
16,O=C(Cn1c(=O)sc2nc3ccccc3nc21)Nc1ncc(Cc2cccc(Cl)c2Cl)s1,101% (inactive)
17,O=C(N/N=C/c1ccc(F)cc1)c1ccc(C(F)(F)F)nc1Nc1cccc(C(F)(F)F)c1,-7.78% (active)
18,COC(=O)[C@]1(C)CCC[C@]2(C)[C@H]3C[C@H]4C(C(C)C)=C[C@]3(CC[C@H]21)[C@H]1[C@@H]4[C@@H](OCCC#N)CC[C@@H]1OCCC#N,92.8% (inactive)
19,CN(C)c1ccc(Nc2cc(-c3cccc(OC(F)(F)F)c3)nc3ccc(N4CCCC4)cc23)cc1,100% (inactive)
20,CCn1c(=S)sc2c(Nc3ccc(F)cc3)nc(-c3cccnc3)nc21,85.8% (inactive)

# Test system: OVCAR-4 ovarian
# Experiment: as above
# Settings: 10 µM unless noted
row,Structure (SMILES),growth
1,CC(C)c1ccc(COCc2cc(CN3CCCC3)c(O)c3ncccc23)cc1,-6.36% (active)
2,COc1ccc2cc(C(=O)c3coc4ccc(O)cc34)ccc2c1,97.6% (inactive)
3,Cc1cc2c(O)c(-c3cccc(Cl)c3)c3sc(=O)oc3c2cc1C,13.4% (inactive)
4,O=C(CSc1nnc2n1S(=O)(=O)c1ccccc1N2c1ccccc1)Nc1nc2ccc(F)cc2s1,99.5% (inactive)
5,O=C1/C(=C/c2ccccc2Br)COc2ccc(O)c(O)c21,48.2% (inactive)
6,CCOC(=O)C(=Cc1cccc(Br)c1)C(=O)OCC,48.2% (inactive)
7,COC(C(=O)[C@@H](O)[C@@H](C)O)[C@@H]1Cc2cc3cc(O[C@H]4C[C@@H](O[C@H]5C[C@@H](O)[C@H](O)C(C)O5)[C@H](O)C(C)O4)cc(O)c3c(O)c2C(=O)[C@H]1O[C@H]1C[C@@H](O[C@H]2C[C@@H](O[C@H]3C[C@@H](OC)[C@H](O)C(C)O3)[C@@H](O)C(C)O2)[C@H](O)C(C)O1 (some centres undefined),64.5% (inactive)
8,Fc1cccc(CNc2c3ccccc3nc3ccccc23)c1F,49.9% (inactive)
9,Cc1cc(N)c2cc(NC(=O)/C=C\c3ccccc3Cl)ccc2n1,-64.1% (active)
